Experimental data taken from PubChem BioAssay AID1508600 (Functional Genomics Laboratory (NCATS/FGL), 2020).
The campaign covered roughly 53,000 sequences. About 3,700 (7%) were called active.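 How the source made its calls: active means gene knockdowns whose robust z-score for IL-1 alpha signal is at least 2 or at most -2, so actives lie on both sides; inactive means the rest.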 This excerpt belongs to a sample that is enriched for actives.

Experiment: Components of the Cytosolic LPS Sensing Pathway: Gene Identification via Genome-wide siRNA Screen;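 further: robust z of the log signal after scaling to non-targeting control siRNA wells of the plate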
Conditions: RAW264.7 macrophages, IL-1a HTRF, actives lie on both sides, screened at 100 nM (by protocol), cells primed 5 h with Pam3CSK4 first
How it was run: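 Using IL-1a HTRF as read-out, the screen measured release from RAW264.7 cells after 48h siRNA knockdown (100 nM), 5 h Pam3CSK4 priming and 24 h cytosolic LipidA. Values were expressed relative to negative-control wells as robust z-scores.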

Q: Which z-score does the source give for GGGUAUAGAGUCAAUCUGATT against Gfm2 here?
A: -0.381 (inactive)

Q: Which z-score does the source give for GCUGUACGAGCAUACUGUGTT against Tnxb here?
A: -1.46 (inactive)

Q: For GGCAGUUAUCUCCUAAUGCTT against Zfp934, which z-score is on record?
A: -0.383 (inactive)

Q: Which z-score does the source give for GGACAAAGAAAAAGAUUCCTT against Stxbp6 here?
A: -0.169 (inactive)

Q: Which z-score does the source give for CCCGUACAUUGAGUGCAAUTT against 6330403K07Rik here?
A: 0.414 (inactive)

Q: With CCAAGGUAUGAAGAUAUUUTT against Rfpl4 as the sequence, how does the z-score read?
A: 0.575 (inactive)

Q: With GCAAGUCUGGAUGGAUGAGTT against 1190005I06Rik as the sequence, how does the z-score read?
A: -1.54 (inactive)

Q: Which z-score does the source give for “GCCAGUGUCCCUAAUAAGGTT against Ager” here?
A: 0.2 (inactive)

Q: With GGUGGUUUAAGAAAUCAAATT against Dolpp1 as the sequence, how does the z-score read?
A: 0.34 (inactive)

Q: With GGAAUCAUUGACGUAAUCATT against Chil3 as the sequence, how does the z-score read?
A: 1.99 (inactive)

Q: For GUUUCAGUGCAGCCAUUACTT against Olfr518, which z-score is on record?
A: -0.747 (inactive)

Q: With GCCAGUUUUGGUAUCCCGUTT against Lpcat2 as the sequence, how does the z-score read?
A: -1.2 (inactive)

Q: With GGCAAAGGAUCCAAGUUUGTT against Tmem123 as the sequence, how does the z-score read?
A: 2.81 (active)

Q: Which z-score does the source give for GGAGAUCUCCAUCAUCACCTT against Usp50 here?
A: -1.52 (inactive)

Q: For CGUCACUGAUGUGGCUUUUTT against Plpp6, which z-score is on record?
A: 0.755 (inactive)

Q: Which z-score does the source give for GGCAGAUUGAUAAAAUUCATT against Stag1 here?
A: -0.223 (inactive)

Q: For GCCAGACAAGCCUCAUUGATT against Ncapd2, which z-score is on record?
A: -2.2 (active)

Q: Which z-score does the source give for GGCUUUUGUCAAGCAGCACTT against Ins2 here?
A: -0.628 (inactive)

Q: With GGGAUUGGGUAUUUUUUAGTT against B4galt1 as the sequence, how does the z-score read?
A: -0.432 (inactive)

Q: With GCACGAAUCCUUGGAGAAATT against Batf2 as the sequence, how does the z-score read?
A: -0.254 (inactive)

Q: For GGACUCCGUCAUAUACGAATT against Olfr1102, which z-score is on record?
A: -0.187 (inactive)

Q: With GGAGGUAGAAAUAAAUACUTT against Sva as the sequence, how does the z-score read?
A: 2.01 (active)

Q: For GGAGGCAGUGUUUUGUCAATT against Fgd4, which z-score is on record?
A: -0.912 (inactive)

Q: With GGUUUUUGAGUUUCUGAUUTT against Vps8 as the sequence, how does the z-score read?
A: 1.28 (inactive)

Q: With GGUGAAGCGAAUUCUCUACTT against Upb1 as the sequence, how does the z-score read?
A: -0.362 (inactive)

Q: For CCCAUUAAGGUAUAAUAUCTT against Olfr855, which z-score is on record?
A: -0.301 (inactive)

Q: Which z-score does the source give for AAAGCGCAUUCACAAAAAUTT against Olfr1453 here?
A: 0.197 (inactive)

Q: For GGCUCUUGAAAAAAACCCATT against Utp11, which z-score is on record?
A: 0.441 (inactive)

Q: Which z-score does the source give for GCUUUUAAAGCAUGGGCAGTT against Alb here?
A: 2.44 (active)

Q: Which z-score does the source give for GGCCAACAUCUGCUAUGUCTT against Hao2 here?
A: -2.58 (active)

Q: Which z-score does the source give for CCCAAAUGAUUGGAUCUGUTT against Cd40lg here?
A: 0.273 (inactive)

Q: Which z-score does the source give for GCACACUACAACGUAUCACTT against Stpg2 here?
A: 1.31 (inactive)

Q: With GCACUACCACUGUCAGCAATT against Ldb3 as the sequence, how does the z-score read?
A: -0.734 (inactive)

Q: With GGAUGUGGAGCAAGUGAAGTT against Stx1b as the sequence, how does the z-score read?
A: -2.05 (active)

Q: Which z-score does the source give for GGCAUUGUAACCCUUGUAATT against Zscan26 here?
A: -0.684 (inactive)

Q: With CGUAAUACAAUCCAGUUCATT against Aqr as the sequence, how does the z-score read?
A: -2.18 (active)

Q: For GGAAUGGAACACAAAUAGCTT against Kdelr2, which z-score is on record?
A: 0.191 (inactive)

Q: With CCGGAGUCAGUAUCCAGAATT against Ndufaf4 as the sequence, how does the z-score read?
A: -0.282 (inactive)

Q: Which z-score does the source give for UGGAUACUCUAUCUCAAGCTT against Serpinb9g here?
A: -0.479 (inactive)

Q: Which z-score does the source give for GGGACUUUGUAAACAGUUUTT against Eci2 here?
A: 1.61 (inactive)

Q: Which z-score does the source give for GGAUAACCCUAAGUUUAUGTT against Clu here?
A: 0.753 (inactive)

Q: With GGCUAUGUAGAUCUUGUCATT against Cyb5r1 as the sequence, how does the z-score read?
A: -1.09 (inactive)

Q: With GGAAUCUAGCUGAGAAAAUTT against Lepr as the sequence, how does the z-score read?
A: -0.62 (inactive)

Q: For GGAUCAGGAUUUAAUGAAUTT against Zc2hc1a, which z-score is on record?
A: -1.13 (inactive)

Q: For GGCAUCAAUAGGAAGAUGCTT against Rgs19, which z-score is on record?
A: 0.182 (inactive)

Q: For GGUUUUGUCCAGAAGAAUATT against Kl, which z-score is on record?
A: -0.574 (inactive)

Q: Which z-score does the source give for GAGUGUUUCAGAUUCUUCATT against Klra8 here?
A: 0.329 (inactive)

Q: With GGCCAUAACACAAAUGUAGTT against Prpf4 as the sequence, how does the z-score read?
A: 0.554 (inactive)

Q: Which z-score does the source give for GGAAUUUGAGAUUGAAUGUTT against Katnbl1 here?
A: 0.478 (inactive)

Q: With CGCUAAUCUUCGAAAACCUTT against Abcc12 as the sequence, how does the z-score read?
A: -0.998 (inactive)

Q: For GACCUUCGACACCGACAAATT against Rtl8c, which z-score is on record?
A: 3.29 (active)

Q: Which z-score does the source give for GGCUUUGAGAUAUGAACAGTT against Arrdc2 here?
A: 2.53 (active)

Q: For GGCAACAUGGUGAUCAUCGTT against Olfr323, which z-score is on record?
A: -0.461 (inactive)

Q: With GCUCCACCGAGAAAUUACUTT against Magt1 as the sequence, how does the z-score read?
A: 1.63 (inactive)

Q: With GGUCAACCUUGAACUAAUATT against Dhx57 as the sequence, how does the z-score read?
A: 0.452 (inactive)

Q: With GGUGAUACGUAUUUUUUAGTT against Pan3 as the sequence, how does the z-score read?
A: -1.09 (inactive)

Q: Which z-score does the source give for GGUGAAAGGAGCAAAUGAUTT against Fyco1 here?
A: -0.332 (inactive)

Q: With CCCAAGAAACUUCGCUUCCTT against Ehmt1 as the sequence, how does the z-score read?
A: -0.551 (inactive)

Q: For GGACUCUCAGAAGAAUGAUTT against Hmmr, which z-score is on record?
A: 2.98 (active)

Q: For GGGCCCAGAUUUCAAUGGGTT against Car14, which z-score is on record?
A: 0.379 (inactive)

Q: Which z-score does the source give for CCACUGAAGGAAGUUCGCUTT against Amer2 here?
A: 0.21 (inactive)

Q: For GGACAGUAUGAAUUUGAAUTT against Lcp1, which z-score is on record?
A: 2.44 (active)

Q: For GGAAUUACGAAGCUGUGUGTT against Cdkl3, which z-score is on record?
A: -2.36 (active)

Q: With GGAAACAAGGAAGCAAUUATT against Psmd1 as the sequence, how does the z-score read?
A: -3.01 (active)

Q: Which z-score does the source give for GCAACUUUUAAUUGGUCUATT against Agrn here?
A: -0.537 (inactive)

Q: With GGAGAGACCACCCUUUCAGTT against Fahd2a as the sequence, how does the z-score read?
A: -0.432 (inactive)

Q: With GGAAGAGAUGAAGAAAAUGTT against Cetn1 as the sequence, how does the z-score read?
A: -1.01 (inactive)

Q: For CGAGUUUAAAGUGAGAAGATT against Pou1f1, which z-score is on record?
A: 0.488 (inactive)

Q: With CCAUCUCUCCAAAGGGCUGTT against Olfr32 as the sequence, how does the z-score read?
A: 0.056 (inactive)

Q: Which z-score does the source give for GGGUGAAGGUGAAUAUUUATT against Esm1 here?
A: -1.12 (inactive)

Q: For GCAUUAAAAACCCUUUUUGTT against B230354K17Rik, which z-score is on record?
A: 1.68 (inactive)

Q: Which z-score does the source give for CCAUGUGACAAAGCCUACCTT against Fam131b here?
A: 0.845 (inactive)

Q: With GGACAAAGUCUAGAAACUATT against Lrrc2 as the sequence, how does the z-score read?
A: 0.26 (inactive)

Q: Which z-score does the source give for GGAUGUGGAAUCAUGCUAUTT against Tnpo3 here?
A: 2.41 (active)

Q: For GGUGCAAGAUCAAGAACUGTT against C1ra, which z-score is on record?
A: 2.78 (active)

Q: Which z-score does the source give for CCACCUAUUACAUGAUCUUTT against Rnf32 here?
A: -0.23 (inactive)

Q: For GGACUUUGACCCGUACUAUTT against Scn8a, which z-score is on record?
A: 0.951 (inactive)

Q: For GGAGCUUUCAGCUAAGACATT against Rassf4, which z-score is on record?
A: 0.671 (inactive)

Q: For GGAGAUUGUGGAAAUGCUUTT against Skiv2l, which z-score is on record?
A: 0.459 (inactive)

Q: With GCGGUCAAAUGCAACAAACTT against Fabp5 as the sequence, how does the z-score read?
A: -0.33 (inactive)

Q: Which z-score does the source give for GCGGCAGUAAAUUGUGAGGTT against Grin3b here?
A: 1.4 (inactive)

Q: Which z-score does the source give for GGAGGUAGGAGCCAUAAGATT against Pter here?
A: -0.58 (inactive)

Q: For GCCAAAAAAGCUGUCAGUUTT against Nkx2-3, which z-score is on record?
A: -1.11 (inactive)

Q: With “GCAGAGACGUGAUUGAUCGTT against H2bc18” as the sequence, how does the z-score read?
A: -1.17 (inactive)

Q: For GCCUACAGGAGUGAGAUAATT against Arhgap33os, which z-score is on record?
A: -1.36 (inactive)

Q: Which z-score does the source give for GGUUCUGAAAUGCAUGGAGTT against Rnf6 here?
A: 1.76 (inactive)

Q: With GCAGAGAGAUACAUUAAAGTT against Adam10 as the sequence, how does the z-score read?
A: 1.16 (inactive)

Q: With GGGUGUGAAAGUCAAUAAATT against 4930591A17Rik as the sequence, how does the z-score read?
A: 1.02 (inactive)

Q: Which z-score does the source give for CCCUGCUGUCGUUUUGACUTT against Senp3 here?
A: -0.122 (inactive)

Q: For GGGACACCUUCCGUAACUATT against Gcdh, which z-score is on record?
A: -0.832 (inactive)

Q: With GCUGGAGUUUCAGUCAAGGTT against Ctso as the sequence, how does the z-score read?
A: -0.355 (inactive)

Q: For GCUCGAUUCAGAAAUCUACTT against Sgce, which z-score is on record?
A: -0.735 (inactive)

Q: Which z-score does the source give for GGCCUGCGUUCAGAAGAGUTT against Wrn here?
A: 3.46 (active)

Q: For GCUAUAACCUCACCGAGAATT against Tedc2, which z-score is on record?
A: 2.09 (active)

Q: With GGCCUUCCUUGACCAAUCUTT against Ren1 as the sequence, how does the z-score read?
A: -2.11 (active)

Q: With GGAACUUCAUAAACACUUGTT against Oas3 as the sequence, how does the z-score read?
A: -0.545 (inactive)

Q: For GCGCAAUACGUGGGUUUGUTT against Shisal2b, which z-score is on record?
A: 0.254 (inactive)

Q: With GGAUAGAAAAUCUGUGUUUTT against Trim60 as the sequence, how does the z-score read?
A: -0.401 (inactive)

Q: For GGUUCAUGAUGGAUGACAUTT against Bmerb1, which z-score is on record?
A: -1.96 (inactive)

Q: Which z-score does the source give for GCCAGCUACCGAGUCUAUUTT against Tkt here?
A: 2.8 (active)

Q: Which z-score does the source give for GGCGAACUGAAGGAUAUGGTT against Anapc5 here?
A: 0.835 (inactive)

Q: For GGAAAUAGACACCAAGAGCTT against Mau2, which z-score is on record?
A: -1.64 (inactive)

Q: With GCAGCCAAAUUCAUCCUCATT against Tspan33 as the sequence, how does the z-score read?
A: -0.552 (inactive)

Q: Which z-score does the source give for GGCAGAAAUCCAUCAGAGATT against Rtkn2 here?
A: -0.349 (inactive)

Q: Which z-score does the source give for GGUGUACUUUAUCUCACGATT against Olfr6 here?
A: 1.1 (inactive)

Q: With CGAUUCCAACAAGAAAGUGTT against Togaram2 as the sequence, how does the z-score read?
A: 0.649 (inactive)

Q: With CCAGUUGAGUCACUUACUGTT against Borcs7 as the sequence, how does the z-score read?
A: 0.667 (inactive)

Q: With GGUCCGAGAGACAUUGGCATT against Lmx1b as the sequence, how does the z-score read?
A: -0.118 (inactive)
